Anthrax LF inh2 = anthrax lethal factor protease inhibition | P15917 | 360,000 compounds, 0.12% hits | multiplex microsphere protease cleavage assay, LF | AID 588501 | inhibition, % at 10 µM; further: plate controls were buffer without enzyme for full effect and enzyme alone for no effect
Autofluor counter = flagged as autofluorescent in microsphere protease counterscreen; compound autofluorescence counterscreen, microsphere flow cytometry; active compounds read high; fluorescence intensity (concentration not given with the values); 360,000 compounds, 3.1% hits; AID 624483; in the data active means fluorescence intensity above about 16000; inconclusive means no clear call, values can overlap the other calls
MazEF act = MazEF (E. coli) toxin RNase activation | P0AE70 | FAM/BHQ RNA-DNA oligo cleavage fluorescence, 5 h | activation, % at 20 µM | 350,000 compounds, 0.32% hits; in the data active means activation above about 50%
Target sequence (P0AE70 whole entry, looked up): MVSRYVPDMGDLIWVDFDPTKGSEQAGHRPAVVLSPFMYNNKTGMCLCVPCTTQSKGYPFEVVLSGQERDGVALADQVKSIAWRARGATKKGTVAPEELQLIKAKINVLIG
VHR inh abs = inhibitors of human VHR1 phosphatase (DUSP3) | AID 1654 | inhibition, % at 13.3 µM | P51452 | recombinant VHR phosphatase, pNPP absorbance | 290,000 compounds, 0.52% hits; in the data active means inhibition above about 50%
Target sequence (P51452 whole entry, looked up): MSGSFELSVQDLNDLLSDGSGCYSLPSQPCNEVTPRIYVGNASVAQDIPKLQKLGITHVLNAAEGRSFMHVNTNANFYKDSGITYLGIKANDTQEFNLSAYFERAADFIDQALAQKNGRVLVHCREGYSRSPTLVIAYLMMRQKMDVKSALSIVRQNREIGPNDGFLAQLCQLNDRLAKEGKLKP
BoNT-A LC inh2 = blocks Botulinum neurotoxin A light chain protease | multiplex microsphere protease substrate cleavage, flow cytometry | inhibition, % at 10 µM | 360,000 compounds, 0.17% hits; further: plate controls were buffer without enzyme for full effect and enzyme alone for no effect
BoNT F protease = BoNT F light chain protease inhibition; 360,000 compounds, 0.22% hits; Multiplex microsphere protease cleavage assay, flow cytometry; inhibition, % at 10 µM; in the data active means inhibition above about 35%, passing the limit was not always enough; inconclusive means no clear call, values can overlap the other calls; further: plate controls were buffer without enzyme for full effect and enzyme alone for no effect
* = called active by the depositor; ? = inconclusive; · = not tested or not shown. Shown are actives, neighbours in structure and some others; about 4.1% of the full set was active somewhere. Unless noted, no stated cut-off is given here; in the data, active means inhibition above about 30%; inconclusive means no clear call, values can overlap the other calls; inactive means below that.

SMILES	Anthrax LF inh2	Autofluor counter	MazEF act	VHR inh abs	BoNT-A LC inh2	BoNT F protease
COc1cccc(C2=NOC(C(=O)Nc3ccc4c(c3)OCO4)C2)c1OC (stereo not drawn)	11.4	4090	6.6	20.1	0.9	?
COc1ccc(NC(=O)CSc2cn[nH]n2)cc1OC	0.5	3637	-34.0	25.5	-2.2	8.1
Clc1ccccc1-c1nn2c(COc3ccccc3)nnc2s1	-2.3	10753	-8.6	8.5	-0.4	-6.6
Cc1cc2c(c(=O)n1CCN(C)C)C(c1ccncc1)C(C#N)=C(N)O2 (stereo not drawn)	-5.2	3389	-16.9	13.3	0.9	3.1
Cc1ccc(N2C(=O)C3C4CCC(O4)C3C2=O)c(OC(F)F)c1 (stereo not drawn)	?	4757	7.4	·	?	?
COc1ccc(CN(CCCN2CCOCC2)C(=O)Nc2ccccc2)cc1OC	-7.0	22584*	-2.2	24.0	?	-3.3
CC(C)C(=O)Nc1cccc(C(=O)NCCc2ccc(S(N)(=O)=O)cc2)c1	-1.2	20300*	7.8	21.9	?	13.1
O=C(Cn1[nH]c(=O)c2ccccc2c1=O)NC1CCN(Cc2ccccc2)CC1	-1.3	23670*	4.6	29.0	-2.2	-0.3
CCOC(=O)C(=CNc1cc(C)nn1-c1ccccc1)C(=O)OCC	-3.2	21382*	-15.5	14.0	?	7.2
Cc1ccc(C)c(S(=O)(=O)NCc2ccc(C(=O)N3CCN(C)CC3)cc2)c1	-1.1	16472*	0.2	25.6	?	0.0
CC(C)NCC(O)COc1cccc2ccccc12 (stereo not drawn)	·	·	1.8	2.7	-0.5	·
CCCN(CC(=O)Nc1ccccc1C)C(=O)Cc1c(C)nc2ccccc2c1C	-7.0	2974	-3.8	·	0.2	2.6
O=c1[nH][nH]c(-c2ccccc2O)c1C(C[N+](=O)[O-])c1ccc(Cl)cc1Cl (stereo not drawn)	-5.8	7029	2.9	1.0	0.0	-16.2
CCOc1ccc(NC(=O)c2ccc(F)c(S(=O)(=O)N3CCCC3)c2)cc1	-11.0	4527	-0.2	·	-1.3	-14.1
CCN(CC)S(=O)(=O)c1ccc2c(c1)nc(SCn1nnc3ccccc3c1=O)n2CC	0.2	23084*	3.2	-10.2	-0.8	-1.3
Cc1nn(Cc2c(F)cccc2Cl)c(C)c1NC(=O)C1CC1	-1.1	2416	0.1	50.8*	0.2	-1.5
CCN1C(=O)/C(=C/c2ccc(N3CCCC3)cc2)NC1=S	6.5	8291	38.9	-9.6	9.7	3.0
COc1cc(N2CCCC2)c(OC)cc1/C=C(/C#N)c1cccc(F)c1	-9.6	23531*	-397.1	21.3	4.6	48.1*
CN(C)c1ccc(N/C=C/C(=O)c2ccc(F)cc2)cc1	-1.9	20250*	105.0*	-5.0	?	6.7
CCOC(=O)c1ccc(N/C=C\C(=O)c2cccc(OC)c2)cc1	-2.8	2027	-12.4	-0.9	0.3	-7.0
C[C@H](CO)N1C[C@H](C)[C@@H](CN(C)S(C)(=O)=O)Oc2ccc(NC(=O)Nc3ccccc3)cc2C1=O	-3.7	4098	-0.9	·	-0.7	-0.5
Cn1c(=O)c2nc3ccccc3nc2n(C)c1=O	-3.2	4402	7.0	11.0	0.4	0.5
COc1ccc(S(=O)(=O)N2CCOC2CNC(=O)C(=O)NCc2ccc3c(c2)OCO3)cc1C (stereo not drawn)	-5.7	3681	-2.0	·	-0.8	-12.2
Cc1ccc(S(=O)(=O)NC2(C(=O)O)CCCC2)cc1	2.4	3815	8.6	·	-0.4	-1.0
O=C(COc1ccccc1)NC1CCN(Cc2ccccc2)CC1	-1.4	17241*	3.1	-8.3	?	-1.3
SMILES	Anthrax LF inh2	Autofluor counter	MazEF act	VHR inh abs	BoNT-A LC inh2	BoNT F protease
N#Cc1ccc(COC(=O)c2ccc3c(=O)[nH]c(CN4CCOCC4)nc3c2)cc1	-0.2	23349*	-1.1	40.5	-0.3	-0.2
Cc1nc2c(-c3ccccc3)c(C)nn2c(C)c1CCC(=O)N1CCC2(CC1)OCCO2	?	?	-1.0	-4.8	?	61.8*
Cc1nnc(SCC(=O)NCC2COc3ccccc3O2)s1 (stereo not drawn)	5.3	3976	7.3	·	0.3	-1.2
C/C(=N\Nc1nc(N)cc(Cl)n1)c1cccc([N+](=O)[O-])c1	1.2	22572*	-5.5	13.9	-0.7	1.4
O=C(CN1C(=O)NC2(CCCC2)C1=O)NNC(=O)c1ccccc1F	-2.4	3943	4.1	·	0.0	-0.9
Cc1cccc(C)c1NC(=O)CNC(=O)c1ccc(COc2ccccc2)cc1	-3.2	5354	-35.0	·	1.3	8.9
CC1(C)OC(=O)C(=CNc2ccccc2)C(=O)O1	2.8	18882*	14.4	32.2	6.4	4.4
COC(=O)c1ccccc1NS(=O)(=O)c1ccc(F)cc1	-5.8	20259*	-4.3	17.6	?	1.9
Clc1ccc(-n2cnc3c(Cl)ncnc32)cc1Cl	-2.8	4159	11.9	·	0.3	1.3
O=C(Nc1ccc(NC(=O)c2ccccc2F)cn1)c1ccco1	-4.1	3647	5.1	-3.8	-2.1	-0.5
Cc1ccc2c(c1)c1nc3ccccc3nc1n2CCN1CCOCC1	20.6	2248	1.1	-13.2	23.7	16.4
O=C(Nc1ccc(NC(=O)c2sc3ccccc3c2Cl)cc1Cl)c1ccco1	-7.4	19130*	-37.3	18.9	8.1	13.7
COc1cccc(N/C=C/C(=O)c2ccc(Br)cc2)c1	-1.0	2559	-14.0	·	1.1	4.8
Cc1cc(=O)oc2cc(OCC(=O)Nc3nnc(CC(C)C)s3)ccc12	4.3	4905	0.5	17.3	0.3	34.8*
CC(Sc1ccccc1)C(=O)NNC(=O)c1ccncc1 (stereo not drawn)	4.1	?	2.7	·	4.9	?
O=C(OCc1nnc(-c2ccccc2)o1)C1CC(=O)N(CCc2ccccc2)C1 (stereo not drawn)	0.5	2902	3.8	·	0.1	2.8
O=C1Nc2cnc(Cl)nc2Nc2ccccc21	0.0	6039	·	·	-0.2	-1.0
CC(C)(C)c1ccc(S(=O)(=O)N2CC(=O)Nc3ccccc32)cc1	0.1	23729*	9.2	31.2	-1.0	-3.0
CCN(C(=O)CN1C(=O)NC2(CCc3ccccc32)C1=O)C1CCS(=O)(=O)C1 (stereo not drawn)	3.6	8051	6.3	·	0.2	0.2
CCN(CC)C(=O)c1cccc(-c2csc(C(O)c3ccc(F)cc3)n2)c1 (stereo not drawn)	0.0	2915	·	·	-0.4	4.6
